Source: PubChem
Bcl-xL primary = inhibitors of human Bcl-xL, primary screen, biochemical, fluorescence polarization, HTS. Bcl-2-like protein 1 (Homo sapiens), Q07817. GST-Bcl-xL / FITC-Bim BH3 peptide fluorescence polarization. inhibition, % at 10.9 µM. actives 0.7% (n = 320,000). AID 2129, 2009;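 active = inhibition above the mean of all tested compounds plus 3 SD, cutoff set per campaign, cut at about 30% in these data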;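 note: inhibitors lower millipolarization by displacing the labeled peptide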
Mcl1-Bid inh = Mcl-1/Bid binding inhibitors, primary screen, biochemical, TR-FRET, 1536-well | Induced myeloid leukemia cell differentiation protein Mcl-1 (Homo sapiens), Q07820 | TR-FRET Mcl-1/Bid-Dy647 peptide binding | inhibition, % at 21.7 µM | actives 0.97% (n = 220,000) | AID 1021, 2008;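 active = compounds that cut the binding signal by more than half at the single screening dose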;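 note: His-tagged Mcl-1 with europium anti-His antibody binding Bid BH3 peptide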
MCL1 BIM primary = inhibitors of MCL1 binding to BIM-BH3, primary screen, biochemical, fluorescence polarization | Induced myeloid leukemia cell differentiation protein Mcl-1 (Homo sapiens), Q07820 | GST-MCL1 / FITC-Bim-BH3 fluorescence polarization | inhibition, % at 10.9 µM | actives 0.68% (n = 320,000);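 active = inhibition above the mean inhibition of all tested compounds plus 3 SD, set per campaign, cut at about 40% in these data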;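 note: higher means more loss of mP so more displacement of Bim peptide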
Mcl-1 Bim block = inhibitors of Bim peptide binding to Mcl-1, primary screen, biochemical, bead-based flow cytometry, multiplex. inhibition, % at 10 µM. Bim peptide-Mcl-1 binding. Induced myeloid leukemia cell differentiation protein Mcl-1 (Homo sapiens), Q07820. actives 0.1% (n = 190,000); in the data active = inhibition above about 40%
Mcl1-Noxa inh = Mcl-1/Noxa binding inhibitors, primary screen, biochemical, TR-FRET, 1536-well. TR-FRET Mcl-1/Noxa peptide binding, 2 h. Induced myeloid leukemia cell differentiation protein Mcl-1 (Homo sapiens), Q07820. actives 1.5% (n = 220,000). inhibition, % at 21.7 µM;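 active = compounds that cut the protein-peptide binding signal by more than 50% relative to plate controls in a single-dose test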;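 note: His-tagged Mcl-1 with rhodamine Noxa BH3 peptide and terbium anti-His antibody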
GLD-1 RNA inh = GLD-1/TGE RNA complex disruptors, primary screen, biochemical, fluorescence polarization. Female germline-specific tumor suppressor gld-1 (Caenorhabditis elegans), Q17339. purified GLD-1 + fluorescein TGE RNA. inhibition, % at 5.96 µM. actives 0.44% (n = 320,000). AID 2280, 2010;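 active = percent inhibition above a per-plate cutoff, the plate mean of test compounds plus 3 SD, cut at about 30% in these data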
Target sequence (Q17339 whole entry, looked up): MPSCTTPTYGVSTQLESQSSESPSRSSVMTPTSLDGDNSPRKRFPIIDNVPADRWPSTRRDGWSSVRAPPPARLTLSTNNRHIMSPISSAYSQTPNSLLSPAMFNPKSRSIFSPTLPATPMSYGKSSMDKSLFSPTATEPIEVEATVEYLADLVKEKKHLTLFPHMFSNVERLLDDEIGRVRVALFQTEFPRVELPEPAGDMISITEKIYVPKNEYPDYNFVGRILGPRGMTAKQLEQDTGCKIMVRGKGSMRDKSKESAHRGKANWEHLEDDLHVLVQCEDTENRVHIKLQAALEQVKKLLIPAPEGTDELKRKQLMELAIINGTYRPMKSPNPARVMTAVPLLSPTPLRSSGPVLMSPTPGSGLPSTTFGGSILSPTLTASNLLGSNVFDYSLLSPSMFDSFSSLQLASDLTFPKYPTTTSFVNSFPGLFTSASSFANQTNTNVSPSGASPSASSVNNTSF
Bcl-xL conf = Bcl-xL inhibitors blocking Bim BH3 binding, confirmation, counter-screen for MCL1 inhibitor project, biochemical, fluorescence polarization. shares compounds with MCL1 BIM primary. GST-Bcl-xL / FITC-Bim BH3 peptide FP binding. inhibition, % at 10.9 µM. actives 54% (n = 1,700). AID 2166, 2009;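 active = inhibition above a cutoff equal to the mean inhibition of all tested compounds plus 3 SD, cut at about 30% in these data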
MCL1 inh confirm = inhibitors of MCL1 binding to BIM-BH3, confirmation, biochemical, fluorescence polarization, triplicate | shares compounds with MCL1 BIM primary | GST-MCL1 / FITC-Bim-BH3 fluorescence polarization | inhibition, % at 10.9 µM | actives 61% (n = 1,700);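 active = inhibition above the average of all tested compounds plus 3 SD, cut at about 40% in these data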
GLD-1 TGE cf = GLD-1/TGE RNA binding inhibitors, retest, confirmation, biochemical, fluorescence polarization, triplicate | shares compounds with GLD-1 RNA inh | actives 10% (n = 550) | AID 2459, 2010 | GLD-1/FL-TGE RNA fluorescence polarization | inhibition, % at 5.96 µM;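 active = average inhibition across triplicates above the hit cutoff set in the primary screen, cut at about 32% in these data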
Each line names hits and unclear results; the compound was inactive in the other large screens (follow-up assays come after a bar, where shown). Shown are actives, neighbours in structure and some others; about 2.3% of the full set was active somewhere.

CCc1nc(N2CCN(C(=O)c3ccco3)CC2)c(C#N)c2c1COC(C)(C)C2	none (no result: Mcl1-Bid inh, Mcl-1 Bim block, Mcl1-Noxa inh)
CCOc1ccccc1N1CN(C2CCCCC2)CNC1=S	MCL1 BIM primary 52 (no result: Mcl-1 Bim block) | Bcl-xL conf inactive | MCL1 inh confirm inactive
COc1ccc(N2CCCC2)c(NC(=O)c2ccc([N+](=O)[O-])o2)c1	Bcl-xL primary 76, MCL1 BIM primary 75, GLD-1 RNA inh 74 (no result: Mcl1-Bid inh, Mcl-1 Bim block, Mcl1-Noxa inh) | Bcl-xL conf inactive | MCL1 inh confirm inactive
COCCN1C=C2C(=O)C(C)(OC(=O)CCC(=O)OC)C(=O)C=C2C=C1C1CC1 (configuration not stated)	none (no result: Mcl-1 Bim block)
CCCCC1C(=O)N(c2ccccc2)N(c2ccc(O)cc2)C1=O (configuration not stated)	none (no result: Mcl1-Bid inh, Mcl-1 Bim block, Mcl1-Noxa inh)
COC(=O)[C@H]1[C@H]2C[C@@H]3c4[nH]c5cc(OC)ccc5c4CCN3C[C@H]2C[C@@H](OC(=O)c2cc(OC)c(OC)c(OC)c2)[C@@H]1OC	none (no result: Mcl1-Bid inh, Mcl-1 Bim block, Mcl1-Noxa inh)
N#CC1=C(N)C(C#N)(C#N)[C@H](c2c(F)cccc2F)[C@H]2CC3(CC=C12)OCCO3	Bcl-xL primary 58, MCL1 BIM primary 62, GLD-1 RNA inh 55 | Bcl-xL conf 35 | MCL1 inh confirm inactive | GLD-1 TGE cf inactive
O=C(OCC(=O)N1CCN(C(=O)c2ccco2)CC1)c1cc(-c2ccco2)nc2ccccc12	Bcl-xL primary 31, MCL1 BIM primary 82, Mcl1-Noxa inh 99 | Bcl-xL conf inactive | MCL1 inh confirm 73
CCN(CC)C(=O)C1=C(C)NC(=O)NC1c1ccccc1F (configuration not stated)	Bcl-xL primary 51, MCL1 BIM primary 66, GLD-1 RNA inh 40 | Bcl-xL conf inactive | MCL1 inh confirm inactive | GLD-1 TGE cf inactive
COc1ccc(CN2CC[C@H]3C=CCc4cccc(c43)C2)cc1	Bcl-xL primary 72, MCL1 BIM primary 87, GLD-1 RNA inh 60 (no result: Mcl1-Bid inh, Mcl-1 Bim block, Mcl1-Noxa inh) | Bcl-xL conf inactive | MCL1 inh confirm inactive | GLD-1 TGE cf inactive
CN1C(=O)N(C)c2ccc(C=O)c3cccc1c23	Bcl-xL primary 72, MCL1 BIM primary 73, GLD-1 RNA inh 40 | Bcl-xL conf 65 | MCL1 inh confirm 94 | GLD-1 TGE cf inactive
COCCN(C(=O)COC(=O)CCC(=O)c1cccs1)c1c(N)n(Cc2ccccc2)c(=O)[nH]c1=O	none (no result: Mcl1-Bid inh, Mcl-1 Bim block, Mcl1-Noxa inh)
COc1ccccc1C1C2=C(CCCC2=O)N(CC(=O)O)C2=C1C(=O)CCC2	Bcl-xL primary 48, MCL1 BIM primary 47, GLD-1 RNA inh 58 (no result: Mcl1-Bid inh, Mcl-1 Bim block, Mcl1-Noxa inh) | Bcl-xL conf inactive | MCL1 inh confirm inactive | GLD-1 TGE cf inactive
CCNc1nc(NCC)nc(N/N=C/c2ccc(OC)cc2)n1	none (no result: Mcl-1 Bim block)
CCOc1ccc(/C=N/NC(=O)c2nnn(-c3nonc3N)c2CN(C)C2CCCCC2)cc1	none (no result: Mcl1-Bid inh, Mcl-1 Bim block, Mcl1-Noxa inh)
Cc1cc(C)c(S(=O)(=O)N2CCCCC2CCNC(=O)C(=O)NCc2ccco2)c(C)c1 (configuration not stated)	none (no result: Mcl1-Bid inh, Mcl-1 Bim block, Mcl1-Noxa inh)
COc1cccc(C2C=C(c3ccc(OC)cc3OC)Nc3nnnn32)c1 (configuration not stated)	Bcl-xL primary 54, MCL1 BIM primary 51, GLD-1 RNA inh 39 | Bcl-xL conf inactive | MCL1 inh confirm inactive | GLD-1 TGE cf inactive
